Assay results taken from the supplement of paper PMC10849652.
The full data set covers some 7,900 targets. This sample favours those with a hit. About 0.6% of all pairs of compound and target were hits. Values without a mark were called inactive.

Columns and labels:
Assay in all cases: log2 fold change, soluble protein after heating vs DMSO (PISA); higher = thermal stabilisation; K562 cells, 10 uM, 30 min; active = over 0.2 and 3.5 SD of the protein, either way, in both replicates (recomputed)
[1] = compound: Cc1ccc(NC(=O)c2ccc(CN3CC[C@H](N(C)C)C3)c(C(F)(F)F)c2)cc1Nc1nccc(-c2cncnc2)n1 [bafetinib]
Summary of the method: (§1)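 Soluble protein was defined as the supernatant after 21,000xg for 90 min. It came from K562 cells at 2×10^6 cells/mL given 10 μM compound for 30 min, heated in aliquots for 3 min across 48°C-58°C, pooled, and extracted in PBS with 0.5% NP-40 at 4°C, and was quantified by TMTpro 16plex LC-MS/MS with equalised channel sums. Thermal stability against control samples, from duplicates, is reported as log2 fold change.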

[2] = compound: Cc1cccc(CC(=O)N2CCc3c2ccc(-c2cn(C)c4ncnc(N)c24)c3F)n1
Summary of the method: as §1

[3] = compound: Cc1cn(-c2cc(NC(=O)c3ccc(C)c(Nc4nccc(-c5cccnc5)n4)c3)cc(C(F)(F)F)c2)cn1 [nilotinib]
Summary of the method: as §1

[4] = compound: Cc1nc(Nc2n[nH]c3c2CN(C(=O)N[C@H](CN(C)C)c2ccccc2)C3(C)C)c2sccc2n1
Summary of the method: as §1

[5] = compound: Cc1nc(Nc2ncc(C(=O)Nc3c(C)cccc3Cl)s2)cc(N2CCN(CCO)CC2)n1 [dasatinib]
Summary of the method: as §1

[6] = compound: Cc1ncc(-c2ccnc(Nc3ccc(S(C)(=O)=O)cc3)n2)n1C(C)C
Summary of the method: as §1

[7] = compound: Cn1cc(-c2ccc3c(c2)CCN3C(=O)Cc2cccc(C(F)(F)F)c2)c2c(N)ncnc21
Summary of the method: as §1

[8] = compound: Cn1cc(-c2ccc3nnc(C(F)(F)c4ccc5ncccc5c4)n3n2)cn1
Summary of the method: as §1

[9] = compound: Cn1cncc1[C@@](N)(c1ccc(Cl)cc1)c1ccc2c(c1)c(-c1cccc(Cl)c1)cc(=O)n2C [tipifarnib]
Summary of the method: as §1

[10] = compound: FC(F)(F)c1ccc(/C=C/c2nc(COc3ccc(CCCCn4ccnn4)cc3)co2)cc1 [mubritinib]
Summary of the method: as §1

UniProt O95819, sequence (O95819 whole entry, looked up): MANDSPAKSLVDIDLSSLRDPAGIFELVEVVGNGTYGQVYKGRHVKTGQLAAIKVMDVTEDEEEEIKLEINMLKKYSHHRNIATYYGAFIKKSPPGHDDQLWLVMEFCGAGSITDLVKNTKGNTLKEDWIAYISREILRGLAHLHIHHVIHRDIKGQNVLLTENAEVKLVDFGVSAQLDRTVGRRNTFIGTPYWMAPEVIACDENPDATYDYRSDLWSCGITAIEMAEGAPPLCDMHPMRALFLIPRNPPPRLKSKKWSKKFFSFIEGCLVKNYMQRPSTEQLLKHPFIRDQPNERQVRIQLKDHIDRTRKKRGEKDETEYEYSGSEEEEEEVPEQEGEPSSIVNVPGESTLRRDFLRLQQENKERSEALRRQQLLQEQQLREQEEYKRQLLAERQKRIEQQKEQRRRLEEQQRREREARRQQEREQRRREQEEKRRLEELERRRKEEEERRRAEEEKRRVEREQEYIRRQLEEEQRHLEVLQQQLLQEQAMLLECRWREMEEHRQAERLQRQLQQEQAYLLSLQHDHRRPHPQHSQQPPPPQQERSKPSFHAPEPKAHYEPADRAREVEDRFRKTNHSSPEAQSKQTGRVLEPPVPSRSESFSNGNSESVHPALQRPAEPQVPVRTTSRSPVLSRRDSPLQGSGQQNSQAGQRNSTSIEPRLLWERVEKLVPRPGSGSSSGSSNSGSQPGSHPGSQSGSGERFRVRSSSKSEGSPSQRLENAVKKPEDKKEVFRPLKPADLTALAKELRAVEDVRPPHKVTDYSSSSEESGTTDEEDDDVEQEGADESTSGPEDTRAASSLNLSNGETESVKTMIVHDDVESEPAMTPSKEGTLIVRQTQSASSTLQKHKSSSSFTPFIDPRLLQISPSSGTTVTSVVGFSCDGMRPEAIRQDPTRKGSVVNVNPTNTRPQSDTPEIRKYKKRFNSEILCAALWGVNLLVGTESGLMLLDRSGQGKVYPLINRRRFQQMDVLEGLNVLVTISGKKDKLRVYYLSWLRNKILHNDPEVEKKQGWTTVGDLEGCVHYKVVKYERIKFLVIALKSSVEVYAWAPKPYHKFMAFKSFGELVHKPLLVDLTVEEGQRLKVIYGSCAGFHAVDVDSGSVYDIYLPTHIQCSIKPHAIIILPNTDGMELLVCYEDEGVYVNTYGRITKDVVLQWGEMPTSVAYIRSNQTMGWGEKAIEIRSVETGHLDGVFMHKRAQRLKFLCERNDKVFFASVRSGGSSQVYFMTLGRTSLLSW
UniProt Q16891, sequence (Q16891 whole entry, looked up): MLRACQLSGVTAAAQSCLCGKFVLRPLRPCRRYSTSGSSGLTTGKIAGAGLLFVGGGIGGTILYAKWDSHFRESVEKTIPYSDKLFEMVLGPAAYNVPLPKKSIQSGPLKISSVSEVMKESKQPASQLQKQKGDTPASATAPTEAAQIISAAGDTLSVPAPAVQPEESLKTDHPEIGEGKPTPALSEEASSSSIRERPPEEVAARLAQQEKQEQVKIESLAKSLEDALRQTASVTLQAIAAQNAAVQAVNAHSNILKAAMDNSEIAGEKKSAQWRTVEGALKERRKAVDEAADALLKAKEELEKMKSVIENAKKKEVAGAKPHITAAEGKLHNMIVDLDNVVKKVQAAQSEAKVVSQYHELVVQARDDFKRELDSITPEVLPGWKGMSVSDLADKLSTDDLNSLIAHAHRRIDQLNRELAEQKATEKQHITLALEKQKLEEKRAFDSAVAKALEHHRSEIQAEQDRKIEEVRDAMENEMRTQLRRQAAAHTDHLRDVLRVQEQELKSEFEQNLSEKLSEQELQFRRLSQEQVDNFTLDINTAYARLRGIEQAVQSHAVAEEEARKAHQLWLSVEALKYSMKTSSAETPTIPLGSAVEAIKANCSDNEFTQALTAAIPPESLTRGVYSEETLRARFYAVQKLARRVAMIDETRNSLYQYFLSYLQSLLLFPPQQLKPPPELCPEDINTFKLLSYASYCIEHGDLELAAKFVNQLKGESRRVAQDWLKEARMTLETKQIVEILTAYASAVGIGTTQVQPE
UniProt A1L0T0, sequence (A1L0T0 whole entry, looked up): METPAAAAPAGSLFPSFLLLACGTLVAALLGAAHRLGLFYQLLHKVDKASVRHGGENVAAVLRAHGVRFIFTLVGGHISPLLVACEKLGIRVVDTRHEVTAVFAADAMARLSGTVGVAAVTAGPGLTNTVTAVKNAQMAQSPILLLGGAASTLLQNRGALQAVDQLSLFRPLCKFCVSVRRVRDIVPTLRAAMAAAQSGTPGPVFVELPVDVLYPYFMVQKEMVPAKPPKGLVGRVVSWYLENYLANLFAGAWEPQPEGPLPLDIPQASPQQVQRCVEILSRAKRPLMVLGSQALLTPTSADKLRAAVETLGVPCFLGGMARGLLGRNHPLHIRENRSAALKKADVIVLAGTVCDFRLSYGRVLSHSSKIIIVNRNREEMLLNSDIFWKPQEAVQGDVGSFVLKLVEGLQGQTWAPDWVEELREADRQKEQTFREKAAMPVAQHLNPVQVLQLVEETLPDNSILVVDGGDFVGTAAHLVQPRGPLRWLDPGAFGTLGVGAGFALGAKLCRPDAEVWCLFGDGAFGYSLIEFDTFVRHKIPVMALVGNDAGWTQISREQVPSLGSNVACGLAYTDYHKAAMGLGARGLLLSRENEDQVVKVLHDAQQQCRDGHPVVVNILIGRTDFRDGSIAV
UniProt P02545, sequence (P02545 whole entry, looked up): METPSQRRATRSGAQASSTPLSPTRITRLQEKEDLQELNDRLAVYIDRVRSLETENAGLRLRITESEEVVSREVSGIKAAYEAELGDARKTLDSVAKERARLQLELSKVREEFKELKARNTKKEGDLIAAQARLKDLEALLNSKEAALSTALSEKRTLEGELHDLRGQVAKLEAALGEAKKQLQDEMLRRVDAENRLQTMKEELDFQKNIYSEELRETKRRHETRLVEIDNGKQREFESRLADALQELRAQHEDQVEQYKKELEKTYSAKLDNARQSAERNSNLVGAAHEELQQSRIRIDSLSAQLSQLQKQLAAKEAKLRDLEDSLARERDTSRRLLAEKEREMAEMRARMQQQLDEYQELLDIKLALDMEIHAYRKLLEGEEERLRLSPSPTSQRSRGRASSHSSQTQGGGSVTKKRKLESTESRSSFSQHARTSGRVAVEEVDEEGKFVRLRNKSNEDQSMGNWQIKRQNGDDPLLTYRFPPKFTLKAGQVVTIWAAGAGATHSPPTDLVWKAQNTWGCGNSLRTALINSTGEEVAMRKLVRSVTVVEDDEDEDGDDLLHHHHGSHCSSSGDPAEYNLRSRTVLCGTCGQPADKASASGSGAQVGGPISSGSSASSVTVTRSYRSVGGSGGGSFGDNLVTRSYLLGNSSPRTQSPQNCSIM
UniProt P01116, sequence (P01116 whole entry, looked up): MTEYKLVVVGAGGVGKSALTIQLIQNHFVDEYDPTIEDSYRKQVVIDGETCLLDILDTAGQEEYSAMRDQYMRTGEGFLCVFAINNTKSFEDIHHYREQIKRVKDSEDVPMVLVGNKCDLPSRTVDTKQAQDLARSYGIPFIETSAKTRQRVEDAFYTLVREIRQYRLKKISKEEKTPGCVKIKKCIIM
UniProt Q9UHB6, sequence (Q9UHB6 whole entry, looked up): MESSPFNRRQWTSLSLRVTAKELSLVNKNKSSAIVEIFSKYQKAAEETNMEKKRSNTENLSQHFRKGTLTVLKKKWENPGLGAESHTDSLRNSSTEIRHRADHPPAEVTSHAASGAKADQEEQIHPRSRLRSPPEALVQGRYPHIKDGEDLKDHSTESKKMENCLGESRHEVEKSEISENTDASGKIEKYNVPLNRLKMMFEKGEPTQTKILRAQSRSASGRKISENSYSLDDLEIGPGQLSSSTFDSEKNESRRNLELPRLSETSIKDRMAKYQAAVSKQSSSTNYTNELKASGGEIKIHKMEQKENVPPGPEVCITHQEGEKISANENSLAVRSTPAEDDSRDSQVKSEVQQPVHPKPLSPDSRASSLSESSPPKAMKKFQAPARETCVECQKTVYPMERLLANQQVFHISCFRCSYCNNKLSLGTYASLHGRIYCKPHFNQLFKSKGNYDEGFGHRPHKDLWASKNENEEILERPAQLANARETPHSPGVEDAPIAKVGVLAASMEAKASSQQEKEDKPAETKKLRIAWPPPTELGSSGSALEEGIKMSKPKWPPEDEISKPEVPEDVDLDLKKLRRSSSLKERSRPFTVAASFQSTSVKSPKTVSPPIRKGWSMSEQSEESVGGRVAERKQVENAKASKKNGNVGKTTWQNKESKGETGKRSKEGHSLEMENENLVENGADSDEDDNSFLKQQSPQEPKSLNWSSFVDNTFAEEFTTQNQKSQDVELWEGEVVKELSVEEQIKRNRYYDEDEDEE
UniProt Q08431, sequence (Q08431 whole entry, looked up): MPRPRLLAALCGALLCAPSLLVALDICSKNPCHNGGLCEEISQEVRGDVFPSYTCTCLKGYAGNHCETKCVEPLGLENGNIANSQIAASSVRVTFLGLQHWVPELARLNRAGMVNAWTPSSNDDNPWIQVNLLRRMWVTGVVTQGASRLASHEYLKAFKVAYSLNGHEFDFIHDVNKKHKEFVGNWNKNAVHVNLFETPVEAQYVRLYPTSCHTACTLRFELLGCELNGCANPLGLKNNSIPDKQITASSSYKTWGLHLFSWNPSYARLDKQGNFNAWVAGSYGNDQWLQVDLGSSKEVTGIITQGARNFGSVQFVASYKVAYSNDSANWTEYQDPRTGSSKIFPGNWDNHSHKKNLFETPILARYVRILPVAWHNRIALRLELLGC
UniProt O14880, sequence (O14880 whole entry, looked up): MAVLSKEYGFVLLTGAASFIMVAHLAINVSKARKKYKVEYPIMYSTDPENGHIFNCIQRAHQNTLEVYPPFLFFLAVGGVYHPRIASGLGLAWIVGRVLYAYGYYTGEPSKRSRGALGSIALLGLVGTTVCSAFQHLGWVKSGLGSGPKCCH
UniProt Q13257, sequence (Q13257 whole entry, looked up): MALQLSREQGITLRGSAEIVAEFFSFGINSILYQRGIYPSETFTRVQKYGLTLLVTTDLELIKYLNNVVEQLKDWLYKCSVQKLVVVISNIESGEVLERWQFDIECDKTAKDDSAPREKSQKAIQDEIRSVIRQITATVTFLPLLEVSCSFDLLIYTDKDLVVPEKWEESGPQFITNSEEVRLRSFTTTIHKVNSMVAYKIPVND

Row | Target | log2 fold change [1] | log2 fold change [2] | log2 fold change [3] | log2 fold change [4] | log2 fold change [5] | log2 fold change [6] | log2 fold change [7] | log2 fold change [8] | log2 fold change [9] | log2 fold change [10]
1 | KIF13A (UniProt Q9H1H9) | -0.033 | -0.095 | 0.012 | -0.01 | -0.044 | 0.008 | 0.029 | -0.032 | -0.014 | 0.024
2 | MFGE8 (UniProt Q08431) | 0.024 | 0.002 | 0.168 | 0.008 | 0.049 | -0.039 | -0.057 | -0.029 | 0.033 | -0.096
3 | MGST3 (UniProt O14880) | -0.085 | -0.002 | 0.01 | 0.012 | 0.069 | -0.056 | 0.004 | -0.026 | 0.019 | -0.094
4 | IPO9 (UniProt Q96P70) | 0.019 | 0.031 | -0.016 | -0.06 | 0.04 | 0.011 | -0.069 | -0.06 | -0.084 | -0.005
5 | MAD2L1 (UniProt Q13257) | -0.054 | 0.018 | -0.082 | -0.042 | -0.06 | -0.012 | -0.001 | 0.009 | -0.055 | 0.042
6 | IMMT isoform 2 (UniProt Q16891) | -0.081 | 0.11 | -0.007 | -0.002 | 0.144 | -0.022 | -0.037 | 0.037 | 0.065 | 0.066
7 | MAP1LC3B2 (UniProt A6NCE7) | -0.044 | -0.029 | -0.006 | -0.023 | -0.024 | 0.072 | 0.019 | -0.011 | 0.007 | 0.018
8 | KCTD2 (UniProt Q14681) | -0.23 | -0.845 (active) | -0.144 | 0.012 | 0.146 | -0.076 | -0.102 | -0.015 | 0.308 | 0.113
9 | LTN1 isoform 3 (UniProt O94822) | -0.036 | 0.039 | -0.079 | -0.031 | -0.122 | -0.052 | -0.09 | -0.042 | -0.151 | -0.009
10 | MAP4K4 isoform 3 (UniProt O95819) | -0.068 | 0.029 | -0.038 | -0.094 | -0.162 | -0.09 | -0.024 | 0.038 | -0.027 | 0.021
11 | KRAS isoform 2 (UniProt P01116) | 0.008 | -0.115 | -0.123 | 0.074 | -0.018 | -0.041 | 0.064 | -0.08 | 0.087 | 0.041
12 | LONP2 (UniProt Q86WA8) | -0.037 | -0.054 | 0.26 | -0.187 | 0.024 | -0.065 | 0.055 | -0.131 | 0.012 | 0.063
13 | MED16 (UniProt Q9Y2X0) | 0.018 | -0.009 | -0.014 | -0.092 | 0.141 | -0.287 | -0.144 | 0.009 | -0.029 | 0.024
14 | IPO7 (UniProt O95373) | -0.018 | 0.035 | -0.058 | -0.044 | -0.074 | -0.091 | -0.018 | 0.008 | -0.126 | 0.079
15 | KPNA4 (UniProt O00629) | -0.111 | 0.021 | 0.04 | -0.155 | -0.017 | -0.033 | 0.021 | 0.032 | -0.004 | 0.093
16 | IMMT isoform 4 (UniProt Q16891) | -0.119 | 0.018 | -0.038 | 0.004 | -0.019 | 0.003 | 0.015 | 0.018 | -0.03 | 0.012
17 | LRRFIP1 (UniProt Q32MZ4) | -0.034 | -0.043 | 0.008 | 0.002 | 0.038 | -0.016 | 0.024 | 0.013 | 0.016 | 0.035
18 | JAK3 (UniProt P52333) | -0.013 | -0.056 | -0.01 | 0.082 | -0.028 | -0.02 | -0.019 | 0.044 | 0.052 | -0.061
19 | MIEF1 (UniProt L0R8F8) | -0.077 | -0.001 | -0.1 | 0.067 | 0.001 | -0.093 | 0.022 | -0.053 | -0.03 | -0.039
20 | ILVBL (UniProt A1L0T0) | 0.065 | -0.049 | 0.074 | 0.011 | -0.09 | -0.025 | 0.247 | -0.005 | -0.047 | 0.041
21 | ILKAP (UniProt Q9H0C8) | 0.028 | 0.079 | 0.052 | -0.117 | -0.208 | 0.02 | 0.036 | 0.045 | -0.093 | 0.137
22 | MAPK9 (UniProt P45984) | -0.112 | 0.003 | -0.023 | 0.047 | -0.044 | 0.134 | 0.042 | 0.04 | 0.015 | -0.059
23 | LNPEP (UniProt Q9UIQ6) | -0.056 | -0.007 | 0.017 | 0.026 | 0.033 | -0.024 | 0.014 | -0.007 | 0.008 | 0.035
24 | INPP5B (UniProt P32019) | 0.103 | -0.059 | -0.077 | 0.001 | -0.111 | 0.014 | -0.005 | -0.032 | 0.072 | 0.018
25 | LMNA (UniProt P02545) | -0.011 | -0.025 | 0.065 | -0.116 | 0.097 | -0.179 | -0.04 | -0.043 | 0.064 | -0.069
26 | LIMA1 isoform 4 (UniProt Q9UHB6) | -0.115 | 0.019 | -0.136 | -0.112 | 0.179 | 0.052 | -0.154 | -0.071 | 0.088 | 0.019
27 | LRPPRC (UniProt P42704) | -0.053 | 0.117 | -0.14 | -0.721 | -0.732 | 0.016 | 0.236 | 0.24 | -0.656 | -0.161
